# Compound activity: PubChem, National Center for Advancing Translational Sciences (NCATS)
# This is a sample that favours compounds with a hit; in the whole collection about 2.8% have one here.
# GLP1R inv ag = GLP-1 receptor (human) inverse agonism | HEK293 GLP-1R CRE-luciferase, luminescence, 24 h; GLP-1R form is constitutively active | Potency, µM (doses to about 38.3 µM), for the others: at the top dose activity change, negative = inhibition, usual class: inhibitors | actives 1.6% (n = 410,000); further: potency means the concentration at half of the fitted maximal effect; on the % scale 0 is the no-effect control and ±100 the full control effect; nearly all actives have a fitted effect of over 55% in size
# Target sequence (P43220 whole entry, looked up): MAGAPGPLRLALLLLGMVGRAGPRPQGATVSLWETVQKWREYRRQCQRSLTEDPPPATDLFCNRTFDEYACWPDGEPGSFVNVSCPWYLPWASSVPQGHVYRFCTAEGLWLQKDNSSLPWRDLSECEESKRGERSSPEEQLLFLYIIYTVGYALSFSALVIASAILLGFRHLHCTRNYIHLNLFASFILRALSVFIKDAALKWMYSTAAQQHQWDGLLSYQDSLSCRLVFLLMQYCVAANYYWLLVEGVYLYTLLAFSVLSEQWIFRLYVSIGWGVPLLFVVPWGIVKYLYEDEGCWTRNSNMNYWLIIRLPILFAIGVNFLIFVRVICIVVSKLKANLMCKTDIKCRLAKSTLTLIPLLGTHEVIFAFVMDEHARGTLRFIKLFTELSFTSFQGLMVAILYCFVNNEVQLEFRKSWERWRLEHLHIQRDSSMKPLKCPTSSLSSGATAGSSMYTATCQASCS
#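 Stable HEK293 clone (constitutively active GLP-1R + cAMP-response luciferase); 200 cells/uL plated, 12 h pre-culture, compound 24 hr, 37 deg C/5% CO2; detection reagent 12 min RT; luminescence.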
# GLS inhibitor = blocks human kidney-isoform glutaminase activity; AID 624170; O94925; Potency, µM (doses to about 45.5 µM), without a hit: at the highest dose activity change, negative = inhibition, usual class: inhibitors; actives 0.21% (n = 410,000); GLS enzymatic activity, qHTS titration; further: potency means the concentration at half of the fitted maximal effect; on the % scale 0 is the no-effect control and ±100 the full control effect
#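 hKGA in 45 mM KH2PO4 (pH 8.2), 0.02% Tween-20 with compound, then 1mM L-Glutamine (stock as added) plus glutamate oxidase/HRP/Amplex red coupling mix. Fluorescence read initially and after 30 min at RT; signal change reflects glutamate formation.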
# GLP-1R agonist = activates the human GLP-1 receptor | actives 0.007% (n = 380,000) | P43220 | Potency, µM (top dose mostly 45.6 µM), without a hit: at the top dose activation, actives largely listed as activators | AID 624172 | HEK293 GLP-1R CRE-luciferase, luminescence, 4-6 h; cells express a hypersensitive GLP-1R form; further: potency means the concentration at half of the fitted maximal effect; % of control where 0% means no effect
# KCNH2 3.1 block = inhibitors of human KCNH2 3.1 potassium channel isoform; U2OS KCNH2 3.1, thallium flux FluxOr; hits give low values; activity change, % (tested at about 1.8 µM); actives 0.95% (n = 340,000);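 active means maximum activity change below -70%; inconclusive means maximum activity change from -70% to -50%; inactive means maximum activity change above -50%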;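 further: thallium influx rate constant from kinetic fluorescence after stimulation buffer; on the % scale 0 is the no-effect control and ±100 the full control effect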
#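 We transduce U2OS cells with the mutant 3.1 virus, culture them overnight, load FluxOr with Red40 quencher for 45 min, then add stimulation buffer and read kinetically for 2 min to derive a normalized rate constant.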
# hERG WT inh = KCNH2 (human, wildtype) channel inhibition; Q12809; U2OS, BacMam KCNH2, thallium flux FluxOr; hits give low values; activity change, % at 1.84 µM; actives 0.37% (n = 340,000); AID 720551;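 active means maximum activity change below -70%; inconclusive means maximum activity change between -70% and -50%; inactive means maximum activity change above -50%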; further: on the % scale 0 is the no-effect control and ±100 the full control effect
#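 U2OS cells transduced with wild-type KCNH2 virus are loaded with FluxOr dye for 45 min, and thallium flux is measured in kinetic reads before and after stimulation buffer. Rate constants are normalized to DMSO controls.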
# GLP1R cytotox = cytotoxicity counter-screen for GLP-1 receptor inverse agonists; HEK293 cAMP-luciferase reporter cells, luminescence, 24 h; Potency, µM (titrated, usually from 38.3 µM), for inactives: top-dose activity change, negative = inhibition, hits mostly inhibitors; actives 0.13% (n = 410,000);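 further: loss of luciferase light is scored as toxicity; potency means the concentration at half of the fitted maximal effect; on the % scale 0 is the no-effect control and ±100 the full control effect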
#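 Luminescence readout: signal drop marks cytotoxicity. Plated cells grew 12 h at 37 °C, 5% CO2, received 23 nL compound for 24 h, then got luciferase reagent, read after 12 min at RT.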
# An asterisk follows results filed as active; i = inactive; ? = inconclusive; nt = no result shown; ! = a repeat was not active; [ ] = dose if it differs, or a comment. Unless noted, the call rests on the fitted dose curve; in most records, active means well fitted curve in the direction sought with a large enough effect; inconclusive means small, poorly fitted or top-dose-only effect, or another doubt; inactive means no such curve, though single readings can be large; an effect the other way counts as inactive or inconclusive.
SMILES,GLP1R inv ag,GLS inhibitor,GLP-1R agonist,KCNH2 3.1 block,hERG WT inh,GLP1R cytotox
O=C(CC(=O)c1ccccc1)Nc1ccc(Cl)cc1,?,9.6%,2.0%,-30.7,-6.4,-12.9%
CN1CCN(C2CN(C3CCCCC3)S(=O)(=O)C2)CC1 (centres undefined),6.2%,0.5%,-2.7%,nt,nt,16.8%
CC(=O)O[C@H]1CC[C@@]2(C)C(=CCC3C2CC[C@]2(C)C(c4cccnc4)=CCC32)C1 (some centres undefined),nt,-1.3%,-3.7%,nt,nt,nt
O=C(NCCCN1CCN(c2ccccc2)CC1)c1nnc(Cc2ccc(F)cc2)o1,-23.0%,15.8%,nt,nt,nt,-14.1%
CCCn1c(N)c(C(=O)CN(C)CC(=O)Nc2cccc(F)c2)c(=O)[nH]c1=O,-20.8%,-0.8%,-0.8%,-78.9*,-19.8,-9.2%
Cc1ccc(CNC(=S)Nc2ccc(NS(=O)(=O)c3ccc(C)cc3)cc2)cc1,10µM*,0.2%,0.4%,12.2,4.7,?
CCN(CC)S(=O)(=O)c1ccc(-c2cn3ccccc3n2)cc1,6.5%,5.2%,-2.7%,-3.7,-100.4*,-7.5%
Cc1ccc(S(=O)(=O)c2nnn3c2nc(Nc2cccc(C)c2)c2ccccc23)cc1,-2.0%,-3.0%,-11.5%,10.1,20.4,3.0%
CCn1c(C)c(C)c2cc(C(=O)N3CCc4ccccc4C3)ccc21,8.91µM*,7.6%,17.8%,-8.8,-18.7,12.4%
CCCCS/C(N)=N/N=C/c1cc(C)ccc1O,10µM*,21.8%,35.3%,0.2,-6.6,-13.7%
S=c1[nH]nc(C23CC4CC(CC(C4)C2)C3)n1Cc1ccco1,7.94µM*,-24.9%,-7.6%,-9.5,-34.6,-28.6%
COc1ccc(S[C@@H](CCN2CC[C@H](C)CCC2=O)c2ccccc2)cc1,10µM*,-4.3%,3.6%,2.7,-2.5,0.5%
O=C(NCc1cc(C(F)(F)F)cc(C(F)(F)F)c1)C1CC(c2ccccc2[N+](=O)[O-])=NO1 (centres undefined),10µM*,1.5%,0.7%,5.2,0.4,8.4%
O=C(COC(=O)c1ccc(O)cc1)Nc1cc(S(=O)(=O)N2CCOCC2)ccc1Cl,2.2%,0.5%,8.7%,-0.5,0.8,0.3%
Cc1ccccc1NS(=O)(=O)c1ccc(C(=O)NCC(c2ccco2)N2CCCCC2)cc1 (centres undefined),10µM*,-2.7%,-9.0%,-1.5,0.7,-1.2%
O=C1c2ccccc2NC(c2cccc([N+](=O)[O-])c2)N1O (centres undefined),?,6.2%,0.5%,-4.6,-3.0,-24.7%
CN(CC(=O)NCC(c1ccco1)N1CCCCC1)S(=O)(=O)c1ccc(Cl)cc1 (centres undefined),12.6µM*,8.7%,14.6%,6.5,23.2,0.4%
O=C(c1cc2ccc3cccnc3c2[nH]1)N1CCCCC1,6.31µM*,-8.4%,nt,nt,nt,4.1%
Cc1c(NC(=O)c2ccc(-c3cccc([N+](=O)[O-])c3)o2)cccc1-c1nc2cc(Cl)ccc2o1,17.9%,-11.5%,13.7%,nt,nt,3.5%
O=C(C(=O)N1CCN(c2cccc(Cl)c2)CC1)c1c[nH]c2ccccc12,8.91µM*,-4.3%,-1.7%,-1.3,9.5,-22.2%
O=C(Nc1ccccc1)c1ccc(Br)c(S(=O)(=O)N2CCCCC2)c1,?,-6.7%,nt,nt,nt,-16.1%
Cc1cc2nc(-c3cccc(Cl)c3)c(Cc3ccccc3)n2c(C)c1Br,?,22.7%,0.9%,nt,nt,-5.5%
Cc1ccc(/C=C2/Sc3ccc(C(=O)NCc4ccccn4)cc3NC2=O)cc1,14.1%,17.8µM*,-0.9%,0.3,0.5,61.0%
COc1ccc2nc3oc(C(=O)N4CCN(c5cc(C)ccc5C)CC4)cc3cc2c1,-6.8%,-17.0%,1.5%,nt,nt,4.4%
CCOC(=O)C1CCN(C(=O)c2cc3ccc4cccnc4c3[nH]2)CC1,1.0%,-3.0%,nt,nt,nt,-2.2%
SMILES,GLP1R inv ag,GLS inhibitor,GLP-1R agonist,KCNH2 3.1 block,hERG WT inh,GLP1R cytotox
FC(F)(F)c1cccc(NC(=S)N(CCCN2CCCC2)Cc2cccn2Cc2ccc(Cl)cc2)c1,6.31µM*,-14.7%,2.7%,-32.5,-6.5,-92.6%
N#Cc1c(NC(=O)CCN2C(=O)c3ccccc3C2=O)oc(-c2ccccc2)c1-c1ccccc1,?,8.3%,-4.4%,-12.2,-11.5,4.3%
Cc1cc(C(=O)N/N=C/c2ccc([N+](=O)[O-])o2)c(C)o1,7.7%,-6.2%,-0.6%,-92.4*,-14.1,-5.8%
CCCCSc1nnc2c(n1)OC(c1ccc(Br)s1)Nc1ccccc1-2 (centres undefined),14.6%,-2.3%,nt,nt,nt,-4.6%
OC(COc1ccc(Cl)cc1)CN1CCN(c2ccccn2)CC1 (centres undefined),?,-9.2%,-4.4%,?,7.4,10.4%
O=C(CN1C(=O)c2cccnc2Sc2ccccc21)Nc1cc(F)ccc1F,1.5%,-5.0%,nt,nt,nt,-6.8%
Nc1nc(SCC(=O)c2c(N)n(Cc3ccccc3)c(=O)[nH]c2=O)n[nH]1,20.2%,0.0%,6.4%,-17.0,-104.8*,4.6%
N#Cc1c2n(c3c(N)ncnc13)CCCCC2,36.7%,4.6%,10.8%,-0.9,-4.1,-9.1%
COc1cccc(CNC(=O)C(C)n2ccc3cc(S(=O)(=O)N4CCCCCC4)ccc32)c1 (centres undefined),12.6µM*,1.2%,3.6%,-25.1,-23.5,-6.7%
CC(SCc1ccccc1)C(=O)N/N=C/c1ccc2c(c1)OCO2 (centres undefined),?,6.2%,-3.0%,-23.6,18.4,4.3%
O=C(c1ccc(Cn2c(=O)[nH]c3ccccc3c2=O)cc1)N1CCN(c2ccc(Cl)cc2)CC1,11.2µM*,3.3%,2.0%,-6.8,2.7,-7.4%
COc1ccc(CCCNC(=O)C2CCC(=O)N(CC3CCCCC3)C2)cc1 (centres undefined),-27.5%,2.3%,-3.7%,-168.4*,-173.3*,14.0%
Cc1ccc([N+](=O)[O-])c(OCCN2CCCCCC2)c1,?,41.3%,-2.8%,1.7,20.3,-6.8%
O=C(COC(=O)C1CCN(c2ccc(C(F)(F)F)cn2)CC1)Nc1ncc(Cl)cc1Cl,19.0%,2.0%,0.2%,-71.1*,2.6,21.5%
CCCc1ccc(OCC(O)CN2CCN(c3ccccn3)CC2)cc1 (centres undefined),?,15.9%,-0.2%,-76.5*,1.1,-21.5%
